Assay outcomes: PubChem BioAssay, Center for Chemical Genomics, University of Michigan
This is one part of a sample in which hits are shown more often than they occur.
Dicer processing: inhibitors of Dicer pre-microRNA processing, primary screen, biochemical, cat-ELCCA, chemiluminescence; Endoribonuclease Dicer (Homo sapiens), Q9UPY3; cat-ELCCA pre-miR-21 Dicer processing; stronger effect = higher value; z-score at 25 µM; actives 6% (n = 47,000); AID 1347074, 2019; in the data active = z-score above about 3, passing the limit was not always enough;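 also: higher signal means more uncleaved substrate so more Dicer inhibition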
Target sequence (Q9UPY3 whole entry, looked up): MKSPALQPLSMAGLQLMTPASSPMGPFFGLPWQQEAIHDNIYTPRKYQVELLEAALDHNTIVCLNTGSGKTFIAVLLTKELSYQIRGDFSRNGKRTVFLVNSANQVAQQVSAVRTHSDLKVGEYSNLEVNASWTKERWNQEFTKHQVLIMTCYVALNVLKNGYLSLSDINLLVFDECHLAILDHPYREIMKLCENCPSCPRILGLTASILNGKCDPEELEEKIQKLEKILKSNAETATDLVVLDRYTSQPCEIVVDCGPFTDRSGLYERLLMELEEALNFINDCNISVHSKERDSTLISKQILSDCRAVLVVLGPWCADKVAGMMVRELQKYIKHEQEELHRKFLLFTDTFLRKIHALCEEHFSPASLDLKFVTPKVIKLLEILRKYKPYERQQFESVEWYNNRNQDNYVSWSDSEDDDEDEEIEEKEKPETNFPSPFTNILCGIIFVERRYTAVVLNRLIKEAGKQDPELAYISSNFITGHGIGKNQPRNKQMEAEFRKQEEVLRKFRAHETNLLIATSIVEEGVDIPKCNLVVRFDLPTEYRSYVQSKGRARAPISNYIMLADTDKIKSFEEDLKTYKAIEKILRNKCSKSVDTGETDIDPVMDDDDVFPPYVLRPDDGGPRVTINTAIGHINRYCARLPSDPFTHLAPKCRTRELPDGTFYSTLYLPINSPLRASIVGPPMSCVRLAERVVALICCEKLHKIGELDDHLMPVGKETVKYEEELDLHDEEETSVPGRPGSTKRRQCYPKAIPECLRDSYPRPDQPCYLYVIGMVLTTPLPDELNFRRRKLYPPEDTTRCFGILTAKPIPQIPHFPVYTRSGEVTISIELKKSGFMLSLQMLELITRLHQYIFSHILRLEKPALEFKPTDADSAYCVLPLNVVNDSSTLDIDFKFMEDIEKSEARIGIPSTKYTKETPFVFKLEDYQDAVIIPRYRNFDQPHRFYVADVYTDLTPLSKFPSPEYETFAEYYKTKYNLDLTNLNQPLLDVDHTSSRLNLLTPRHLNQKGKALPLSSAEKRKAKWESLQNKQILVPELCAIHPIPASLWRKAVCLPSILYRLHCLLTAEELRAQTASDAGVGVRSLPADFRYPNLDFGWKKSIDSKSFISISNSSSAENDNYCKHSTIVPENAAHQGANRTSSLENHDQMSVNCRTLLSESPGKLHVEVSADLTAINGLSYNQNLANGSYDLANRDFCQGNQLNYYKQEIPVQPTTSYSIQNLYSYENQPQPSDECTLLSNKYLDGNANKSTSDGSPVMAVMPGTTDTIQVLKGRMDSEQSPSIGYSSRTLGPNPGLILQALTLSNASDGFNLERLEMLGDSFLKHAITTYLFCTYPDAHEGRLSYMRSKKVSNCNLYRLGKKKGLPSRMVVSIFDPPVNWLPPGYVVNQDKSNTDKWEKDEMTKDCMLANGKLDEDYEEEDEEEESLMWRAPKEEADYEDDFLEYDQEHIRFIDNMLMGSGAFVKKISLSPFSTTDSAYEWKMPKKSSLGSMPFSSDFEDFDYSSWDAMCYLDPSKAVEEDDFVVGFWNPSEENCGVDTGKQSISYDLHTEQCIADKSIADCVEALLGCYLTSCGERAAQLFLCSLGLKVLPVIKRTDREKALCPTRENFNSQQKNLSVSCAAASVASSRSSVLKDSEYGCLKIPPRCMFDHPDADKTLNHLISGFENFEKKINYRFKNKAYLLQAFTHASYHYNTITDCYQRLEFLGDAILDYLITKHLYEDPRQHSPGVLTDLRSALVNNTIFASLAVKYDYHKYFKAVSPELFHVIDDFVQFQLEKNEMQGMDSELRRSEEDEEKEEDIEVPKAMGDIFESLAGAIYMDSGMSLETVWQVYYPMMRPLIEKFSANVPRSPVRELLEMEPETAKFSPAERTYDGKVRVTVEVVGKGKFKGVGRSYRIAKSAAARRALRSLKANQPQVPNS
Large screens that a line does not name were inactive.

O=C(CSc1ncn[nH]1)Nc1ncccn1	none
CSc1scc(-c2cccc(Cl)c2)c1C#N	none
S=C(NCc1csc2ccccc12)c1ccccc1	none
O=C(Cn1nnc2sc3c(c2c1=O)CCCC3)Nc1ccc(F)c(Cl)c1	Dicer processing 3.56
O=C(/C=C1/NCCS1)c1ccc(Cl)cc1	Dicer processing 3.8
COc1cccc(C2C(C(=O)OCC3CCCO3)=C(C)NC3=C2C(=O)CCC3)c1 (configuration not stated)	none
CCN(CC)CCCNC(=O)c1sc2ccccc2c1Cl	none
Nc1nc(Nc2ccccc2)nc(NCc2ccccc2)c1[N+](=O)[O-]	none
COc1ccccc1NC(=S)N1CC(C)(C)C1=O	none
N#Cc1c(-c2ccccc2)cc(Nc2ccc(Cl)cc2)n2c1nc1ccccc12	none
O=C(Nc1ccc(F)cc1F)c1ccc2ncccc2c1	none
O=c1c(-c2ccccc2)c(O)c2cccc3c2n1CC3	none
C=CCOC(=O)C1=C(C)NC2=C(C(=O)CCC2)C1c1ccccc1OCCC (configuration not stated)	none
Cc1cc(/C=C(\C#N)S(=O)(=O)c2ccccc2)c(C)s1	none
Cc1ccc(C2C3=C(Nc4c2c(=O)[nH]c(=O)n4C)c2ccccc2C3=O)cc1 (configuration not stated)	none
CCOc1cccc(C2Nc3c(C)cc(C)cc3-c3cc(C)nn32)c1O (configuration not stated)	none
COC(=O)c1ccc(C2C(C(=O)OC3CCCCC3)=C(C)NC3=C2C(=O)CC(C)(C)C3)cc1 (configuration not stated)	none
N#Cc1c(NC(=O)COc2ccc(Cl)cc2)sc2c1CCCC2	none
CCOC(=O)c1ccc2c(c1)C1C=CCC1C(c1ccccc1)N2 (configuration not stated)	none
Cc1ccc(C)c(-c2csc(N)n2)c1	Dicer processing 3.56
CC(C)(C)NC(=S)Nc1cccc(Cl)c1Cl	none
CCOc1c(N2CCOCC2)c(=O)c1=O	none
Cc1ccc(NC2=CC(=O)CC(C)(C)C2)cc1C	Dicer processing 3.5
COc1ccc(-c2nc3cc(N)ccc3o2)cc1OC	none
CC(=O)NC(c1ccc(Cl)cc1)n1ccnc1 (configuration not stated)	none
CCS(=O)(=O)Nc1ccc2c(c1)c1c(n2S(=O)(=O)CC)CC(C)(C)CC1=O	none
COC(=O)C1=C(C)N=C2SCCC(=O)N2C1c1ccccc1Cl (configuration not stated)	none
CCOC(=O)c1nc(COc2ccccc2Cl)[nH]c(=O)c1C	none
CCOC(=O)c1c(/N=C/C2=C(O)CC(c3cccs3)CC2=O)sc(C)c1C (configuration not stated)	none
C(#Cc1ccccc1)CNCCc1c[nH]c2ccccc12	Dicer processing 4.1
Oc1c(C(c2ccncc2)N2CCOCC2)cc(Cl)c2cccnc12 (configuration not stated)	none
COc1ccc(-c2nc(-c3ccc(C)cc3)no2)cc1OC	none
COC(=O)C1=C(C)NC2=C(C(=O)CC(c3ccccc3)C2)C1c1ccccc1F (configuration not stated)	none
Cc1cccc(Cl)c1NC(=O)CC#N	Dicer processing 3.93
Cc1ccc2[nH]c(=O)c(-c3noc(-c4ccco4)n3)cc2c1	none
CC(C)(C)Sc1ccc(C(=O)N(Cc2ccc3c(c2)OCO3)c2ccc(F)cc2)cc1[N+](=O)[O-]	none
COc1ccccc1NC(=O)NC1CCN(c2nccc(C(F)(F)F)n2)CC1	none
O=C1c2oc3ccccc3c(=O)c2C(c2ccc(O)cc2)N1Cc1ccc(F)cc1 (configuration not stated)	none
Cc1ccc(-c2cnc(NCc3cc(Br)ccc3F)n2C)cc1	none
COCCCNC(=S)Nc1ccc(F)cc1	none
Cc1ccc(N2N=C(N)CC2=O)cc1	none
C[C@H](Cc1ccc(O)c(O)c1)[C@@H](C)Cc1ccc(O)c(O)c1	none
COc1ccc2c(c1)-c1nc(NC(=O)c3ccco3)sc1CC2	Dicer processing 5
O=C1/C(=C\c2ccc(Cl)c(Cl)c2)SC(=S)N1c1ccc(F)c(F)c1	none
O=C1CC(c2ccc3c(c2)OCO3)c2c(-c3ccccc3)nn(-c3ccccc3)c2N1 (configuration not stated)	none
CCN(CC)c1nc2ccccc2c(=O)s1	Dicer processing 3.74
Cn1nccc1C(=O)Nc1ccc(Cl)cc1	none
COc1ccc(Nc2ccnc3ccccc23)cc1	Dicer processing 3.6
Cc1cc(C)n(/N=c2\sc(-c3ccccc3)cn2C2CCCCC2)c(=O)c1C#N	none
Cc1ccc(-c2cn3ccc(C)cc3n2)cc1	none
COc1c(Cl)cc(Cl)cc1-c1cn2ccccc2n1	none
CSc1ccccc1Cn1c(=O)cc(N)n(-c2ccccc2C)c1=O	none
